Laboratory results taken from paper PMC5540273 (PLoS ONE, 2017).

Experiments:
Conditions in all cases: concentration: 1 μM, replicates: in singlicate; n = 1
[1] = tested on: ULK2
[2] = tested on: ULK3
[3] = tested on: T1, VEGFR2
T1 construct: gene KDR

[4] = tested on: T2, VPS34
T2 construct: gene PIK3C3

[5] = tested on: VRK2
[6] = tested on: WEE1
[7] = tested on: WEE2
[8] = tested on: WNK1
[9] = tested on: WNK2
[10] = tested on: WNK3
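Also: KINOMEscan kinase panel screen.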

| SMILES | %Inh [1] | %Inh [2] | %Inh [3] | %Inh [4] | %Inh [5] | %Inh [6] | %Inh [7] | %Inh [8] | %Inh [9] | %Inh [10] |
| --- | --- | --- | --- | --- | --- | --- | --- | --- | --- | --- |
| Cn1ccc2ncnc(Oc3ccc(NC(=O)Nc4cccnc4)c(Cl)c3)c21 | 8% | 0% | 74% | 0% | 0% | 0% | 28% | 0% | 0% | 0% |
| Fc1cccc(COc2ccc(Nc3ncnc4cc[nH]c34)cc2Cl)c1 | 14% | 34% | 16% | 18% | 13% | 12% | 4% | 0% | 14% | 0% |
| O=c1cc(N2CCOCC2)nc2n(Cc3cccc(Cl)c3)ccn12 [GSK2296823] | 0% | 11% | 6% | 93.3% | 2% | 0% | 13% | 5% | 0% | 3% |
| O=C(Nc1ccccc1F)NC1CCN(c2ccnc(Nc3ccc(F)cc3)n2)C1 (stereo not shown) [GSK1379722] | 0% | 8% | 0% | 0% | 16% | 9% | 0% | 10% | 0% | 38% |
| Clc1cccc(-c2nc(Nc3ccncc3)c3ccccc3n2)c1 [GW873004] | 0% | 0% | 0% | 48% | 0% | 0% | 0% | 0% | 0% | 0% |
| CSc1nn2c(=O)cc(N3CCOCC3)nc2n1Cc1cccc(Cl)c1Cl [GSK2347225] | 0% | 0% | 0% | 97.1% | 0% | 29% | 35% | 11% | 18% | 4% |
| Nc1nc(-c2ccccn2)c(-c2ccnc3ccccc23)s1 [GW548057] | 0% | 13% | 12% | 9% | 62% | 13% | 0% | 15% | 11% | 50% |
| Cl.Cl.c1ccc(-c2cc3ccncc3cc2OC2CCNCC2)cc1 [GSK1122999] | 0% | 4% | 0% | 67% | 0% | 5% | 11% | 7% | 0% | 0% |
| Fc1ccc(-c2ncn(CCCNCc3ccccc3)c2-c2ccncc2)cc1 | 19% | 14% | 0% | 0% | 13% | 0% | 4% | 0% | 0% | 0% |
| COc1ccc(Nc2nccc(N3CCC(NC(=O)Nc4ccc5c(c4)OCO5)C3)n2)cc1 (stereo not shown) [GSK1379745] | 0% | 15% | 0% | 13% | 0% | 12% | 14% | 2% | 0% | 15% |
